The panel holds about 83,000 compounds, 20% with a hit somewhere; the sample as a whole holds those more often.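 Cell lines were cultured in 96-well plates, exposed to a single compound concentration, and assessed for percent growth 48 hours later.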 A number with no mark means an inactive call. Calls of active or inactive are those of the source. Rule for the calls: active = growth percent below 10; inactive = the rest.
Key:
Assay in all cases: NCI-60 one-dose screen, 48 h (100 = growth as untreated, 0 = no growth, -100 = all killed)
Details in all cases: 10 µM unless noted
SK-MEL-2 melanoma = system: SK-MEL-2 melanoma
EKVX NSCLC = system: EKVX NSCLC
SN12C renal = system: SN12C renal
UO-31 renal = system: UO-31 renal
TK-10 renal = system: TK-10 renal
ACHN renal = system: ACHN renal
CAKI-1 renal = system: CAKI-1 renal
A498 renal = system: A498 renal
MOLT-4 leukemia = system: MOLT-4 leukemia
CCRF-CEM leukemia = system: CCRF-CEM leukemia

COc1ccc(-c2n[nH]nc2-c2csc3ccccc23)cc1OC
growth (SK-MEL-2 melanoma): 15%
growth (EKVX NSCLC): 45.8%
growth (SN12C renal): 34%
growth (UO-31 renal): 35.1%
growth (TK-10 renal): 53.2%
growth (ACHN renal): 37.7%
growth (CAKI-1 renal): 23.2%
growth (A498 renal): 1.02% (active)
growth (MOLT-4 leukemia): 11%

O=C1C=C(OCC=C(Cl)Cl)C(=O)c2ccccc21
growth (SK-MEL-2 melanoma): 69.8%
growth (EKVX NSCLC): 93.3%
growth (SN12C renal): 84.5%
growth (UO-31 renal): 59%
growth (TK-10 renal): 122%
growth (ACHN renal): 64%
growth (CAKI-1 renal): 93.4%
growth (A498 renal): 97.7%
growth (CCRF-CEM leukemia): 28.7%
growth (MOLT-4 leukemia): 71%

C#CCOc1ccc2ncnc(Nc3cccc(CNC(=O)CCl)c3)c2c1
growth (SK-MEL-2 melanoma): 49.6% [8.25 µM]
growth (EKVX NSCLC): 58.7% [8.25 µM]
growth (SN12C renal): 30.3% [8.25 µM]
growth (UO-31 renal): 39.8% [8.25 µM]
growth (TK-10 renal): 38% [8.25 µM]
growth (ACHN renal): 37.8% [8.25 µM]
growth (CAKI-1 renal): 39.6% [8.25 µM]
growth (A498 renal): -1.38% [8.25 µM] (active)
growth (CCRF-CEM leukemia): 14.4% [8.25 µM]
growth (MOLT-4 leukemia): 15.1% [8.25 µM]

Cc1ccc2c(C(C[N+](=O)[O-])c3ccccc3F)c(-c3ccccc3)[nH]c2c1 (stereo unspecified)
growth (SK-MEL-2 melanoma): 15.4%
growth (EKVX NSCLC): 56.3%
growth (SN12C renal): 54.5%
growth (UO-31 renal): 47.5%
growth (TK-10 renal): 70.6%
growth (ACHN renal): 48.5%
growth (CAKI-1 renal): 32.9%
growth (A498 renal): 32.5%
growth (CCRF-CEM leukemia): 28.6%
growth (MOLT-4 leukemia): 25.9%

COC(=O)c1ccc(Cn2cnc3c(N)ncnc32)cc1
growth (SK-MEL-2 melanoma): 90.8%
growth (EKVX NSCLC): 102%
growth (SN12C renal): 102%
growth (UO-31 renal): 89.9%
growth (TK-10 renal): 86.3%
growth (ACHN renal): 101%
growth (CAKI-1 renal): 103%
growth (A498 renal): 104%
growth (CCRF-CEM leukemia): 102%
growth (MOLT-4 leukemia): 93.2%

COc1cc2c(cc1-c1c(C)noc1C)ncc1nc(C3CCC(F)(F)CC3)n([C@H](C)COC(F)F)c12
growth (SK-MEL-2 melanoma): 65.7%
growth (EKVX NSCLC): 48.1%
growth (SN12C renal): 51%
growth (UO-31 renal): 25.3%
growth (TK-10 renal): 27.1%
growth (ACHN renal): 37.5%
growth (CAKI-1 renal): 35.4%
growth (A498 renal): -22.8% (active)
growth (CCRF-CEM leukemia): 50.3%
growth (MOLT-4 leukemia): 48.9%

O=C1c2cc3c(cc2-c2c1c1cc(F)c(F)cc1c(=O)n2CCCn1ccnc1)OCO3
growth (SK-MEL-2 melanoma): -11.2% (active)
growth (EKVX NSCLC): 30.9%
growth (SN12C renal): -1.14% (active)
growth (UO-31 renal): -23.7% (active)
growth (TK-10 renal): 29.8%
growth (ACHN renal): -55.7% (active)
growth (CAKI-1 renal): 3.03% (active)
growth (A498 renal): -74.1% (active)
growth (CCRF-CEM leukemia): 7.04% (active)
growth (MOLT-4 leukemia): -14.3% (active)

C#CC(F)(F)[C@]1(O)CC[C@H]2[C@@H]3CCC4=CC(=O)CCC4=C3[C@@H](c3ccc(C4CC4)cc3)C[C@@]21C
growth (SK-MEL-2 melanoma): 59.5%
growth (EKVX NSCLC): -67.4% (active)
growth (SN12C renal): 60.3%
growth (UO-31 renal): -84.8% (active)
growth (TK-10 renal): 99.8%
growth (ACHN renal): 40.4%
growth (CAKI-1 renal): -73.3% (active)
growth (A498 renal): -5.83% (active)
growth (MOLT-4 leukemia): -6.54% (active)

O=S(=O)(Nc1ccc(OC(F)F)cc1)c1ccc(-c2cnc(C3CC3)o2)cc1
growth (SK-MEL-2 melanoma): 63.9%
growth (EKVX NSCLC): 61.7%
growth (SN12C renal): 77.5%
growth (UO-31 renal): 60.2%
growth (TK-10 renal): 102%
growth (ACHN renal): 79.4%
growth (CAKI-1 renal): 47.2%
growth (A498 renal): 16.9%
growth (CCRF-CEM leukemia): 66.8%
growth (MOLT-4 leukemia): 50.1%

O=C(/C=C/c1cccc([N+](=O)[O-])c1)c1ccc(O)c(CN2CCN(c3cc4c(cc3F)c(=O)c(C(=O)O)cn4C3CC3)CC2)c1
growth (SK-MEL-2 melanoma): 88.3%
growth (EKVX NSCLC): 52.8%
growth (SN12C renal): 32.5%
growth (UO-31 renal): -29.7% (active)
growth (TK-10 renal): 34.5%
growth (ACHN renal): 8.06% (active)
growth (CAKI-1 renal): 42.3%
growth (A498 renal): 97.2%
growth (MOLT-4 leukemia): 2.37% (active)

Cc1ccc(-c2onc3c(=O)[nH]nc(-c4ccccc4)c23)cc1
growth (SK-MEL-2 melanoma): 25.6%
growth (EKVX NSCLC): 39%
growth (SN12C renal): 37.4%
growth (UO-31 renal): 47.7%
growth (TK-10 renal): 55%
growth (ACHN renal): 56.9%
growth (CAKI-1 renal): 33.9%
growth (A498 renal): 30%
growth (MOLT-4 leukemia): 26%

O=S(=O)(Nc1ccc(Br)c(Cl)c1)c1ccc(-c2cnc(C3CC3)o2)cc1
growth (SK-MEL-2 melanoma): 34.4%
growth (EKVX NSCLC): 33.9%
growth (SN12C renal): 41.1%
growth (UO-31 renal): 47.5%
growth (TK-10 renal): 51.5%
growth (ACHN renal): 46.4%
growth (CAKI-1 renal): 30.9%
growth (A498 renal): -18.2% (active)
growth (CCRF-CEM leukemia): 19.3%
growth (MOLT-4 leukemia): 27.6%

Cc1nc2ccccc2n1C(=O)C[C@@H]1NC(=S)NC1=O
growth (SK-MEL-2 melanoma): 113%
growth (EKVX NSCLC): 93.6%
growth (SN12C renal): 103%
growth (UO-31 renal): 78.3%
growth (TK-10 renal): 90.9%
growth (ACHN renal): 96.5%
growth (CAKI-1 renal): 91.5%
growth (A498 renal): 94.9%
growth (CCRF-CEM leukemia): 109%
growth (MOLT-4 leukemia): 100%

From PubChem BioAssay (NCI)
